In PubChem BioAssay:
The source made the active and inactive calls. Unless noted, the rule behind the calls is not given here.

How the values were obtained:
[1] = test system: Wnt5a (protein binding on small-molecule microarray); assay: small molecules binding Wnt5a protein – biophysical, small-molecule microarray, 635/667 nm fluorescence, primary screen (AID 1142); conditions: 635 nm fluorescence, higher = more signal;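 note: fluorescence read at 667 nm with signal to noise per printed feature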
[2] = ATP-based viability of Huh7 replicon cells – cell-based, CellTiter-Glo luminescence, basal, 48 h, cytotoxicity control for HCV replication inhibitor project, primary screen (AID 1143); conditions: higher = more signal, called active from +8 up or from −8 down;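 note: Huh7 hepatoma cells carrying a hepatitis C replication reporter with no stimulus; test concentration not given here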
[3] = Pseudomonas biofilm growth suppression – PAO1 strain, BacTiter-Glo luminescence, LB-PBS, primary screen (AID 1144); conditions: P. aeruginosa PAO1 biofilm, 12 h, higher = more signal
[4] = basal CRE-LacZ reporter activity in PC12 – cell-based, unstimulated, primary screen (AID 1145); conditions: no forskolin, luminescence, 4.5 h, higher = more signal, called active from +8 up or from −8 down
[5] = forskolin-driven CRE-LacZ activity in PC12 – cell-based, CRE-LacZ reporter, forskolin-stimulated, primary screen (AID 1146); conditions: luminescence, 4.5 h, higher = more signal, called active from +8 up or from −8 down;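 note: PC12 cells with 6xCRE LacZ reporter stimulated by forskolin 10 µM; beta-galactosidase reporter signal reflecting CREB driven transcription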
[6] = target: Streptavidin (Streptomyces avidinii) (UniProt P22629); assay: compounds binding control protein streptavidin – biophysical, small-molecule microarray, 635/667 nm fluorescence, artefact control for SMM compound annotation, primary screen (AID 1147); conditions: higher = more signal;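 note: signal reflects streptavidin binding to arrayed compounds as a control protein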
Chain of Streptavidin (Streptomyces avidinii) (P22629 whole entry, looked up): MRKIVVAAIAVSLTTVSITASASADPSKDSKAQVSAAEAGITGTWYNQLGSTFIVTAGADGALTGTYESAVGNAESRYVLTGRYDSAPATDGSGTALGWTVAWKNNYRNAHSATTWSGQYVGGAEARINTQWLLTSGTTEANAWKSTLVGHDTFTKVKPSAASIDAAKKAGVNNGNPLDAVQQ

[7] = probe aInhba binding on compound microarray – biochemical, small-molecule microarray, 635/667 nm fluorescence, primary screen (AID 1148); conditions: higher = more signal;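 note: score merges 667nm spot fluorescence with signal-to-noise for antibody binding to printed compounds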
Torsin-1A (Homo sapiens) [8] = target: Torsin-1A (Homo sapiens) (UniProt O14656); assay: TOR1A wild-type binding on microarray – cell lysate, small-molecule microarray, lysate, 635/667 nm, primary screen (AID 1149); conditions: COS7 hTOR1A-WT lysate, 635 nm fluorescence, higher = more signal
Chain of Torsin-1A (Homo sapiens) (O14656 whole entry, looked up): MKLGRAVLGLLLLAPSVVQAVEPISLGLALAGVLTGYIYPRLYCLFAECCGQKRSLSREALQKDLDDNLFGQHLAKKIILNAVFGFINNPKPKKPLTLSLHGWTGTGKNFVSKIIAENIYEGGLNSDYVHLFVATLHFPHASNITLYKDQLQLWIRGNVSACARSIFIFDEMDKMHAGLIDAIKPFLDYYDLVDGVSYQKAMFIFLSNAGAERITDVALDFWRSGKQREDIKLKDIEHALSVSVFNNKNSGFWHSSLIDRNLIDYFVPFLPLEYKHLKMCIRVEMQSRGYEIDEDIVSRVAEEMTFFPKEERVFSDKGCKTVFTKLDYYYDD

Torsin-1A (Homo sapiens) [9] = target: Torsin-1A (Homo sapiens) (UniProt O14656); assay: torsin A mutant lysate binding on microarrays – cell lysate, small-molecule microarray, COS7 lysate, 635/667 nm fluorescence, primary screen (AID 1150); conditions: COS7 hTOR1A mutant lysate, 635 nm fluorescence, higher = more signal;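 note: score pools 667 nm emission and signal to noise measuring lysate protein binding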
[10] = test system: Sonic hedgehog protein (Shh); assay: Sonic hedgehog microarray binding compounds – biochemical, small-molecule microarray, 635/667 nm fluorescence, primary screen (AID 1151); conditions: 635 nm fluorescence, higher = more signal;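 note: Shh protein binding to compounds spotted on small-molecule microarray slides; score combines spot fluorescence intensity with signal-to-noise across triplicate slides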
[11] = optical density shifts of acrAB sulA E. coli – strain DRC41, OD650, 48 h, E. coli filamentation inducer project, primary screen (AID 1152); conditions: higher = more signal, called active from +8 up or from −8 down;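 note: E. coli MC1000 strain DRC41 lacking acrAB efflux pump and sulA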
[12] = probe aLefty1 binding on compound microarray – biochemical, small-molecule microarray, 635/667 nm fluorescence, primary screen (AID 1153); conditions: higher = more signal;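 note: score merges spot fluorescence with signal-to-noise ratio from the scanned slide images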
[13] = plasmodial surface anion channel blockers, osmotic lysis – cell-based, P. falciparum Indochina, OD700, 1 h, primary screen (AID 1154); conditions: P. falciparum Indochina infected RBC osmotic lysis, higher = more signal, called active from +8 up or from −8 down
[14] = plasmodial surface anion channel blockers, osmotic lysis – cell-based, P. falciparum Indochina, OD700, 2 h, primary screen (AID 1155);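 note: lysis reports solute entry through the parasite surface anion channel PSAC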; conditions: P. falciparum Indochina infected erythrocytes, higher = more signal, called active from +8 up or from −8 down
[15] = changes in parasitized red cell lysis, either direction – P. falciparum Indochina, OD700, 3 h, PSAC antagonist project, primary screen (AID 1156); conditions: P. falciparum-infected erythrocytes, osmotic lysis, higher = more signal, called active from +8 up or from −8 down
[16] = plasmodial surface anion channel blockers, osmotic lysis – cell-based, P. falciparum Indochina, OD700, 18 h, primary screen (AID 1157); conditions: P. falciparum Indochina infected erythrocytes, osmotic lysis OD700, 18 h; higher = more signal, called active from +8 up or from −8 down
[17] = S6 kinase pathway phospho-S6 level changes – cell-based, A549, cytoblot, luminescence, serum-stimulated, primary screen (AID 1158); conditions: 5 h, higher = more signal;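 note: serum-stimulated A549 lung adenocarcinoma cells; signal is phosphorylated S6 detected by cytoblot immunostaining with HRP secondary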
[18] = target: NADPH oxidase 2 (Homo sapiens) (UniProt P04839); assay: compounds shifting NOX2 Amplex Red fluorescence – cell-based, HEK293-NOX2, PMA-stimulated, NOX inhibitor project, primary screen (AID 1159); conditions: 45 min, higher = more signal, called active from +8 up or from −8 down; note: test concentration not given here
Chain of NADPH oxidase 2 (Homo sapiens) (P04839 whole entry, looked up): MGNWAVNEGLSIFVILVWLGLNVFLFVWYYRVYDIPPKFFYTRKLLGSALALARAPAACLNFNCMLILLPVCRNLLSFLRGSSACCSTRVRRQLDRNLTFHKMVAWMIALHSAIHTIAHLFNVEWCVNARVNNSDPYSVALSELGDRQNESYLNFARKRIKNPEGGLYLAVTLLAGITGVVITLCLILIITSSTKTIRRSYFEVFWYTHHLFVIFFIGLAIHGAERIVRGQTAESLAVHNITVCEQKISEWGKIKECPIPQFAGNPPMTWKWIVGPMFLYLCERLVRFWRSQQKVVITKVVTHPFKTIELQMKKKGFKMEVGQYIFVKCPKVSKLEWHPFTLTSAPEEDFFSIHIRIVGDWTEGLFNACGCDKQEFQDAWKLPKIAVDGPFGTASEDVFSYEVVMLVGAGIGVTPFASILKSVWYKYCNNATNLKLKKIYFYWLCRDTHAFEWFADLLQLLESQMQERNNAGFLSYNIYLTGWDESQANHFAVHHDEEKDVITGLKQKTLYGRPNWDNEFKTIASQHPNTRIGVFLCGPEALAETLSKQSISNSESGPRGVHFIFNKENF

[19] = target: NADPH oxidase 4 (Homo sapiens) (UniProt Q9NPH5); assay: compounds shifting NOX4 Amplex Red fluorescence – cell-based, HEK293-NOX4, tetracycline-induced, NOX inhibitor project, primary screen (AID 1160); conditions: HEK293-NOX4, Amplex Red H2O2 fluorescence, 45 min; higher = more signal, called active from +8 up or from −8 down
Chain of NADPH oxidase 4 (Homo sapiens) (Q9NPH5 whole entry, looked up): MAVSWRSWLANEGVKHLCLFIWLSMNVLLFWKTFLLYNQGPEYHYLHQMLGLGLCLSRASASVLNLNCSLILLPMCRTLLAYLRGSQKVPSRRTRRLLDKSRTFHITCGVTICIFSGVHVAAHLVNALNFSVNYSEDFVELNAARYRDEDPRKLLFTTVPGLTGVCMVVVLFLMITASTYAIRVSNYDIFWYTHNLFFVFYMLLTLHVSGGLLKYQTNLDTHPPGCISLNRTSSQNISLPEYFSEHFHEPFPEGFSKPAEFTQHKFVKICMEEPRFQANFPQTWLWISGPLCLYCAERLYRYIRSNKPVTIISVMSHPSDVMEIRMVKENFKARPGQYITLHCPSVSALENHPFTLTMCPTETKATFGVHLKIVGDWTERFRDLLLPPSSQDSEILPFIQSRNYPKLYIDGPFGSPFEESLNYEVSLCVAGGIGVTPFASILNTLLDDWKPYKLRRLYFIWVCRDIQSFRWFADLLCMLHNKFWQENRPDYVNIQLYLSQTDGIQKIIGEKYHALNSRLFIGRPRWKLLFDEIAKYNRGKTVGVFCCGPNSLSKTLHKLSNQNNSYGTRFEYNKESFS

[20] = target: NADPH oxidase 5 (Homo sapiens) (UniProt Q96PH1); assay: compounds shifting NOX5 Amplex Red fluorescence – cell-based, HEK293-NOX5, NOX inhibitor project, primary screen (AID 1161); conditions: HEK293-NOX5, ionomycin, 45 min, higher = more signal
Chain of NADPH oxidase 5 (Homo sapiens) (Q96PH1 whole entry, looked up): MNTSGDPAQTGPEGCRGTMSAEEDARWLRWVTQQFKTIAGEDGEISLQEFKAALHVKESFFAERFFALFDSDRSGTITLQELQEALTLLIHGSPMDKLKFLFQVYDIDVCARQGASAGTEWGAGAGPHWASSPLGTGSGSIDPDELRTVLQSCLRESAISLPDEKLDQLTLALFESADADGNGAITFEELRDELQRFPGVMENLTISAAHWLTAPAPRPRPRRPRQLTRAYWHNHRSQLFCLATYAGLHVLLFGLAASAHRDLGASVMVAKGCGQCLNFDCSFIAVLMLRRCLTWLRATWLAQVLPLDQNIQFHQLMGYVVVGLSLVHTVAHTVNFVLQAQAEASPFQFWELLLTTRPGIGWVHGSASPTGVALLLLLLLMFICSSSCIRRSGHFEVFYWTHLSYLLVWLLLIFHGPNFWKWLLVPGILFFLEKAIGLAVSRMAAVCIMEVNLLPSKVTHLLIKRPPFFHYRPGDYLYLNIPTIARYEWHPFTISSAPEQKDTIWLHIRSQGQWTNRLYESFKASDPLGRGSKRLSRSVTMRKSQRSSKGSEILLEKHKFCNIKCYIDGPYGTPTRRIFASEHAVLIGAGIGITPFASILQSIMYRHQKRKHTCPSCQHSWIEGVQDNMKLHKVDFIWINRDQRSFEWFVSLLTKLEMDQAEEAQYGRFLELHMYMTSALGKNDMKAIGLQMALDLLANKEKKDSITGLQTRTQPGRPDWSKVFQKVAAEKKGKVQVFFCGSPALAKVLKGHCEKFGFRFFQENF

C=C(C)[C@@H]1CC=C(C(O)C2C=CC3C(=O)N(c4ccccc4)C(=O)C3N2Nc2ccccc2F)CC1 (stereo not given in full)
composite z-score [1]: 0.29
z-score [2]: 0.581 (inactive)
z-score [3]: -0.887 (inactive)
z-score [4]: 0.24 (inactive)
z-score [5]: 0.493 (inactive)
composite z-score [6]: 1.31
composite z-score [7]: 0.153
composite z-score (Torsin-1A (Homo sapiens) [8]): 0.0552
composite z-score (Torsin-1A (Homo sapiens) [9]): 0.77
composite z-score [10]: 0.27
z-score [11]: -1.79 (inactive)
composite z-score [12]: 0.744
z-score [13]: 0.19 (inactive)
z-score [14]: 1.01 (inactive)
z-score [15]: 0.039 (inactive)
z-score [16]: 1.1 (inactive)
z-score [17]: -1.23
z-score [18]: 0.032 (inactive)
z-score [19]: -1.64 (inactive)
z-score [20]: -2.14

CC(C)N1C(=O)c2ccccc2[C@@H](C(=O)NC2CC2)[C@@H]1c1ccc(CO)cc1
composite z-score [1]: 0.302
z-score [2]: -0.264 (inactive)
z-score [3]: -0.226 (inactive)
z-score [4]: 0.001 (inactive)
z-score [5]: -0.3 (inactive)
composite z-score [6]: 0.381
composite z-score [7]: -0.0059
composite z-score (Torsin-1A (Homo sapiens) [8]): 0.775
composite z-score (Torsin-1A (Homo sapiens) [9]): 0.852
composite z-score [10]: 0.531
z-score [11]: 0.258 (inactive)
composite z-score [12]: 0.007
z-score [13]: 2.06 (inactive)
z-score [14]: -0.0507 (inactive)
z-score [15]: -0.0836 (inactive)
z-score [16]: -0.307 (inactive)
z-score [17]: 0.167
z-score [18]: 0.393 (inactive)
z-score [19]: 0.708 (inactive)
z-score [20]: 0.442

C[C@@H]1NC(=O)[C@@]23C(=O)N[C@@H](Cc4ccccc4)C2[C@H](C)[C@@]2(C)O[C@H]2C3/C=C/C/C=C\CNC(=O)[C@@H]2CCCN2C1=O (stereo not given in full)
composite z-score [1]: -0.0872
z-score [2]: -0.0642 (inactive)
z-score [3]: -0.426 (inactive)
z-score [4]: -0.687 (inactive)
z-score [5]: -0.226 (inactive)
composite z-score [6]: -0.591
composite z-score [7]: -0.159
composite z-score (Torsin-1A (Homo sapiens) [8]): 0.271
composite z-score (Torsin-1A (Homo sapiens) [9]): -0.127
composite z-score [10]: 0.44
z-score [11]: -0.906 (inactive)
composite z-score [12]: -0.147
z-score [13]: 0.518 (inactive)
z-score [14]: -0.0429 (inactive)
z-score [15]: -1.12 (inactive)
z-score [16]: -0.161 (inactive)
z-score [17]: 0.0613
z-score [18]: -0.0487 (inactive)
z-score [19]: 0.581 (inactive)
z-score [20]: -2.64

CCCNC(=O)[C@@]1(c2ccc([N+](=O)[O-])cc2)CC(=O)N(C2CCCCC2)[C@@H]1c1ccc(CO)cc1
composite z-score [1]: -0.0471
z-score [2]: -1.83 (inactive)
z-score [3]: 0.812 (inactive)
z-score [4]: 0.324 (inactive)
z-score [5]: -0.775 (inactive)
composite z-score [6]: 0.206
composite z-score [7]: 0.138
composite z-score (Torsin-1A (Homo sapiens) [8]): 0.0388
composite z-score (Torsin-1A (Homo sapiens) [9]): 0.455
composite z-score [10]: 0.511
z-score [11]: 0.774 (inactive)
composite z-score [12]: 0.062
z-score [13]: 2.1 (inactive)
z-score [14]: 1.01 (inactive)
z-score [15]: 1.21 (inactive)
z-score [16]: 0.988 (inactive)
z-score [17]: -0.002
z-score [18]: 0.325 (inactive)
z-score [19]: 0.901 (inactive)
z-score [20]: 0.877

[N-]=[N+]=NCc1ccccc1[C@@H]1OC(c2ccc(OCCCO)cc2)=N[C@]1(CCS(=O)(=O)c1ccccc1)C(=O)NCC(O)CO (stereo not given in full)
composite z-score [1]: 0.541
z-score [2]: -0.866 (inactive)
z-score [3]: -0.701 (inactive)
z-score [4]: 1.71 (inactive)
z-score [5]: -1.17 (inactive)
composite z-score [6]: 0.962
composite z-score [7]: 0.0073
composite z-score (Torsin-1A (Homo sapiens) [8]): 1.05
composite z-score (Torsin-1A (Homo sapiens) [9]): 1.36
composite z-score [10]: 0.0169
z-score [11]: 0.766 (inactive)
composite z-score [12]: 0.546
z-score [13]: 24.8 (active)
z-score [14]: 8.05 (active)
z-score [15]: 0.619 (inactive)
z-score [16]: 0.158 (inactive)
z-score [17]: 2.02
z-score [18]: 0.861 (inactive)
z-score [19]: 1.78 (inactive)
z-score [20]: 2.57

CC(C)C(=C=CC[C@H](O)c1cccc(OCCO)c1)C[C@H](O)c1cc(Cl)cc(Cl)c1O
composite z-score [1]: 0.255
z-score [2]: -0.254 (inactive)
z-score [3]: -1.02 (inactive)
z-score [4]: 5.53 (inactive)
z-score [5]: 0.813 (inactive)
composite z-score [6]: 0.092
composite z-score [7]: -0.116
composite z-score (Torsin-1A (Homo sapiens) [8]): 0.605
composite z-score (Torsin-1A (Homo sapiens) [9]): -0.356
composite z-score [10]: 1.95
z-score [11]: 0.321 (inactive)
composite z-score [12]: 0.0999
z-score [13]: 14.5 (active)
z-score [14]: 2.25 (inactive)
z-score [15]: 0.667 (inactive)
z-score [16]: 0.847 (inactive)
z-score [17]: 1.53
z-score [18]: -1.01 (inactive)
z-score [19]: -0.881 (inactive)
z-score [20]: -1.83

CCOC(=O)C[C@H]1[C@H](OC(=O)c2ccc(C(=O)c3ccccc3)cc2)[C@@H](NC(=O)Cc2ccc(OC)cc2)c2cc(OCCCO)ccc2N1C(=O)c1ccccc1
composite z-score [1]: 0.328
z-score [2]: -0.117 (inactive)
z-score [3]: -0.0806 (inactive)
z-score [4]: 1.47 (inactive)
z-score [5]: 0.926 (inactive)
composite z-score [6]: 0.162
composite z-score [7]: -0.0762
composite z-score (Torsin-1A (Homo sapiens) [8]): 0.0313
composite z-score (Torsin-1A (Homo sapiens) [9]): 0.337
composite z-score [10]: 0.622
z-score [11]: -0.915 (inactive)
composite z-score [12]: -0.0762
z-score [13]: 2.41 (inactive)
z-score [14]: -0.431 (inactive)
z-score [15]: -0.937 (inactive)
z-score [16]: 0.384 (inactive)
z-score [17]: -0.408
z-score [18]: -1.25 (inactive)
z-score [19]: 1.16 (inactive)
z-score [20]: 0.303

C=CC[C@@]1(C(=O)N2CCOCC2)N=C(c2ccc(OCCCO)cc2)O[C@@H]1c1ccccc1CN=[N+]=[N-]
composite z-score [1]: 0.935
z-score [2]: -2.2 (inactive)
z-score [3]: 0.887 (inactive)
z-score [4]: 0.204 (inactive)
z-score [5]: -0.818 (inactive)
composite z-score [6]: 1.28
composite z-score [7]: 0.305
composite z-score (Torsin-1A (Homo sapiens) [8]): 0.495
composite z-score (Torsin-1A (Homo sapiens) [9]): 1.46
composite z-score [10]: 0.0134
z-score [11]: -0.124 (inactive)
composite z-score [12]: 0.789
z-score [13]: 21.5 (active)
z-score [14]: 4.83 (inactive)
z-score [15]: 1.61 (inactive)
z-score [16]: 0.986 (inactive)
z-score [17]: 0.36
z-score [18]: -0.305 (inactive)
z-score [19]: 0.645 (inactive)
z-score [20]: -1.07
